# Data from PubChem BioAssay AID1494157 (National Center for Advancing Translational Sciences (NCATS), 2020).
# Results filed as inconclusive are left out. Calls of active or inactive are those of the source. Calls come from the whole dose curve.
# Assay: Confirmatory qHTS for inhibitors of MERS-S pseudo-typed particle cell entry
# Conditions: MERS-S pseudotyped particle entry, luciferase reporter; series mostly up to 57.1 µM
row,Compound,Potency
1,COc1cccc2c1C(=O)c1c(O)c3c(c(O)c1C2=O)C[C@@](O)(C(=O)CO)C[C@@H]3O[C@H]1C[C@H](N)[C@H](OC2CCCCO2)[C@H](C)O1 (some centres undefined),inactive
2,CCN(CC)Cc1cc(Nc2ccnc3cc(Cl)ccc23)ccc1O,9.61 µM (active)
3,O=C(Nc1ccc([N+](=O)[O-])cc1Cl)c1cc(Cl)ccc1O,0.857 µM (active)
4,C[C@@H]1CCO[C@H]2Cn3cc(C(=O)NCc4ccc(F)cc4F)c(=O)c(O)c3C(=O)N12,0.0043 µM (active)
5,CC(C)OC(=O)OCOP(=O)(CO[C@H](C)Cn1cnc2c(N)ncnc21)OCOC(=O)OC(C)C,0.0192 µM (active)
6,CC(C)C(=O)Oc1ccc(CO)cc1[C@H](CCN(C(C)C)C(C)C)c1ccccc1,19.2 µM (active)
7,O=C1c2c(O)ccc(O)c2C(=O)c2c(NCCNCCO)ccc(NCCNCCO)c21,0.961 µM (active)
8,COc1cccc2c1C(=O)c1c(O)c3c(c(O)c1C2=O)C[C@@](O)(C(=O)CO)C[C@@H]3O[C@H]1C[C@H](N)[C@@H](O)[C@H](C)O1,3.83 µM (active)
9,Cc1ccc(NC(=O)c2ccc(CN3CCN(C)CC3)cc2)cc1Nc1nccc(-c2cccnc2)n1,13.6 µM (active)
10,CN(C)CCOC(c1ccccc1)c1ccc(Br)cc1 (centres undefined),17.1 µM (active)
11,CC(C)(C)c1ccc(C(=O)CCCN2CCC(OC(c3ccccc3)c3ccccc3)CC2)cc1,3.41 µM (active)
12,CC(=O)[C@]1(O)Cc2c(O)c3c(c(O)c2[C@@H](O[C@H]2C[C@H](N)[C@H](O)[C@H](C)O2)C1)C(=O)c1ccccc1C3=O,2.15 µM (active)
13,O=C(Nc1ccc(Cl)cc1)Nc1ccc(Cl)c(C(F)(F)F)c1,10.8 µM (active)
14,O=c1[nH]c(=O)n([C@H]2C[C@H](O)[C@@H](CO)O2)cc1C(F)(F)F,6.81 µM (active)
15,O=c1c(C2CC(c3ccc(-c4ccc(Br)cc4)cc3)Cc3ccccc32)c(O)sc2ccccc12 (centres undefined),9.61 µM (active)
16,O=C1CCc2ccc(OCCCCN3CCN(c4cccc(Cl)c4Cl)CC3)cc2N1,12.1 µM (active)
17,CCCCCCCCCCCC[n+]1ccc2ccccc2c1,1.36 µM (active)
18,CN(C)CCC=C1c2ccccc2C(C)(C)c2ccccc21,15.2 µM (active)
19,CN1CCCCC1CCN1c2ccccc2Sc2ccc(S(C)=O)cc21 (centres undefined),17.1 µM (active)
20,CC(C)(C)C(=O)OCOP(=O)(COCCn1cnc2c(N)ncnc21)OCOC(=O)C(C)(C)C,0.0304 µM (active)
21,N=C(N)c1ccc(OCCCCCOc2ccc(C(=N)N)cc2)cc1,12.1 µM (active)
22,C=C1c2c(Cl)ccc(O)c2C(O)=C2C(=O)[C@@]3(O)C(O)=C(C(N)=O)C(=O)[C@@H](N(C)C)[C@@H]3[C@@H](O)[C@H]12,19.2 µM (active)

row,Compound,Potency
1,CCCCCCOC(=O)NC(=N)c1ccc(NCc2nc3cc(C(=O)N(CCC(=O)OCC)c4ccccn4)ccc3n2C)cc1,19.2 µM (active)
2,CCc1c2c(nc3ccc(OC(=O)N4CCC(N5CCCCC5)CC4)cc13)-c1cc3c(c(=O)n1C2)COC(=O)[C@]3(O)CC,15.2 µM (active)
3,C[C@H]1[C@H](OC(=O)CCC(=O)O)O[C@@H]2O[C@@]3(C)CC[C@H]4[C@H](C)CC[C@@H]1[C@@]24OO3,0.857 µM (active)
4,Cc1nnc(C(=O)NC(C)(C)c2nc(C(=O)NCc3ccc(F)cc3)c(O)c(=O)n2C)o1,0.0043 µM (active)
5,COC(=O)C[C@](O)(CCCC(C)(C)O)C(=O)O[C@@H]1C(OC)=C[C@]23CCCN2CCc2cc4c(cc2[C@H]13)OCO4,0.607 µM (active)
6,COc1ccc2cc3[n+](cc2c1OC)CCc1cc2c(cc1-3)OCO2,9.61 µM (active)
7,CN1CCC[C@@H]1CCO[C@](C)(c1ccccc1)c1ccc(Cl)cc1,7.64 µM (active)
8,CCN1CCN(Cc2ccc(Nc3ncc(F)c(-c4cc(F)c5nc(C)n(C(C)C)c5c4)n3)nc2)CC1,0.482 µM (active)
9,CN(C)[C@@H](CCOc1cccc2ccccc12)c1ccccc1,12.1 µM (active)
10,CCN(CC)CCNC(=O)c1c(C)[nH]c(/C=C2\C(=O)Nc3ccc(F)cc32)c1C,4.29 µM (active)
11,Cc1c(N)nc(C(CC(N)=O)NCC(N)C(N)=O)nc1C(=O)NC(C(=O)NC(C)C(O)C(C)C(=O)NC(C(=O)NCCc1nc(-c2nc(C(=O)NCCCN[C@@H](C)c3ccccc3)cs2)cs1)C(C)O)C(O[C@@H]1O[C@@H](CO)[C@@H](O)[C@H](O)[C@@H]1O[C@H]1O[C@H](CO)[C@@H](O)[C@H](OC(N)=O)[C@@H]1O)c1cnc[nH]1 (some centres undefined),inactive
12,CC[C@@H]([C@H](C)O)n1ncn(-c2ccc(N3CCN(c4ccc(OC[C@@H]5CO[C@@](Cn6cncn6)(c6ccc(F)cc6F)C5)cc4)CC3)cc2)c1=O,7.64 µM (active)
13,CC(C)C[C@H](NC(=O)[C@H](CCc1ccccc1)NC(=O)CN1CCOCC1)C(=O)N[C@@H](Cc1ccccc1)C(=O)N[C@@H](CC(C)C)C(=O)[C@@]1(C)CO1,0.192 µM (active)
14,Cc1oncc1C(=O)Nc1ccc(C(F)(F)F)cc1,inactive
15,CNC(=O)c1cc(Oc2ccc(NC(=O)Nc3ccc(Cl)c(C(F)(F)F)c3)c(F)c2)ccn1,15.2 µM (active)
16,CN1CCN(CCC=C2c3ccccc3Sc3ccc(S(=O)(=O)N(C)C)cc32)CC1,6.07 µM (active)
17,CCSc1ccc2c(c1)N(CCCN1CCN(C)CC1)c1ccccc1S2,13.6 µM (active)
18,CN(C)CC/C=C1\c2ccccc2Sc2ccc(Cl)cc21,8.57 µM (active)
19,COc1cc2c(cc1Cc1cccc(Cl)c1F)c(=O)c(C(=O)O)cn2[C@H](CO)C(C)C,0.304 µM (active)
20,CCCCCCCCCCCCCC[n+]1ccc(C)cc1,2.41 µM (active)
21,O=c1ccc2ccccc2o1,inactive
22,OCCN1CCN(CC/C=C2/c3ccccc3Sc3ccc(C(F)(F)F)cc32)CC1,12.1 µM (active)
